# Reference: PubChem BioAssay (NCI)
# The panel holds about 83,000 compounds, 20% with a hit somewhere; the sample as a whole holds those more often.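 Each cell line was grown in a 96-well plate and treated with one concentration of compound for 48 hours. Values below 10 were considered active.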 A number with no mark means an inactive call. Calls of active or inactive are those of the source.
# Test system: SK-MEL-5 melanoma
# Test: NCI-60 one-dose screen, 48 h (100 = growth as untreated, 0 = no growth, -100 = all killed)
# Conditions: 10 µM unless noted
row,Structure (SMILES),growth
1,C#CC(OC(=O)N(C)C)(c1ccccc1)c1ccc(F)cc1 (stereo not drawn),112%
2,CC(C)c1ccc(C(=O)Nc2sc3c(c2C#N)CCC(=O)C3)cc1,-62.9% (active)
3,c1coc2occoc=2o1,97.2%
4,Cc1cc(SC#N)ncn1,100%
5,Cc1ccc(NCCN2CCCCC2)c2c(=O)c3ccccc3sc12,-92.2% (active)
6,O=C(NCCCNC(=O)OCc1ccc2cccc(O)c2n1)OCc1ccc2cccc(O)c2n1,61.5%
7,O=[N+]([O-])c1ccc(O)c(-c2nc3ccccc3s2)c1,25.3%
8,COc1ccc(C(=O)CSc2nccc(Nc3ccc(C(=O)O)cc3)n2)cc1,93.6%
9,C=C(C)[C@@H]1CC[C@]2(C(=O)NCCNCCNC(=O)OC(C)(C)C)CC[C@]3(C)[C@H](CC[C@@H]4[C@@]5(C)CCC(=O)C(C)(C)[C@@H]5CC[C@]43C)[C@@H]12,-8.44% [100 µM] (active)
10,Cc1ccc(-c2cn(C/C=C3\C=CN(S(=O)(=O)c4ccccc4)CC3)nn2)cc1,97%
11,CC1(C)CC[C@]23CC[C@]4(C)[C@H](CC[C@@H]5[C@@]6(C)C/C(=C/c7ccncc7)C(=O)C(C)(C)[C@@H]6CC[C@]54C)[C@H]2[C@H]1OC3=O,36.3% [100 µM]
12,CCN(CC)CCCOc1ccc2c(c1)O/C(=C\c1cccc(OC)c1)C2=O,91.2%
13,CC1Cc2c(Cl)ncnc2N(C)c2ccc(O)cc21 (stereo not drawn),-78.9% (active)
14,CSc1cccc([N+](=O)[O-])c1,99.8%
15,CSc1nc(=S)c2nc(SC)n(-c3ccccc3)c2[nH]1,98.5%
16,O=c1[nH]cnc2c1ccn2C1OC(CO)C(O)C1O (stereo not drawn),83.1%
17,COc1ccc(N(c2nc(-c3ccc([N+](=O)[O-])cc3)cs2)C(C)C)cc1,78.9%
18,COc1cc(NN=C(c2ccc(O)cc2)c2ccc(O)cc2)c([N+](=O)[O-])cc1[N+](=O)[O-],14.3%
19,COc1ccc2nc3c(cc2c1)C(=O)CC(C(F)(F)F)C3 (stereo not drawn),31.4%

row,Structure (SMILES),growth
1,CCOc1ccc(S(=O)(=O)Nc2ccc3c(c2)N(S(=O)(=O)CC)CCC3)cc1,74.9%
2,O=C(Nc1ccc(C(=O)/C=C/c2ccc(N3CCOCC3)cc2)cc1)Nc1ccc([N+](=O)[O-])cc1,95.1%
3,C=C(C)[C@@H]1CC[C@]2(C)[C@H](CC[C@@H]3[C@@H]([C@@](C)(O)CCC=C(C)C)CC[C@]32C)[C@@]1(C)CCC(=O)N1CCN(C)CC1,-99.1% [100 µM] (active)
4,C=C(C)[C@@H]1CC[C@]2(COCCCN)CC[C@]3(C)[C@H](CC[C@@H]4[C@@](C)(CCCNCCCN)[C@H](C(=C)C)CC[C@]43C)[C@@H]12,-55.1% [100 µM] (active)
5,COc1cc2c(cc1OCCCN1CCN(CCCOc3cc4c(cc3OC)C(=O)N3C[C@H](F)C[C@H]3C=N4)CC1)N=C[C@@H]1C[C@@H](F)CN1C2=O,-44.7% (active)
6,CC(C)c1ccc(/C=N/N=C(N)N)cc1,91.7%
7,CCCCCCCCCCCCCCCCCCNC(=S)N/N=C/c1ccc(OC)c(OC)c1,95.3%
8,C=C(C)[C@@H]1CC[C@]2(C)[C@H](CC[C@@H]3[C@@H]([C@@](C)(O)CCC=C(C)C)CC[C@]32C)[C@@]1(C)CCC(=O)O,-88.2% [100 µM] (active)
9,Cc1ccc(S(=O)(=O)Oc2ccc([N+](=O)[O-])cc2[N+](=O)[O-])cc1,76.5%
10,C=CCCCCOc1ccccc1-c1cnc(OCCCCC=C)n1C,83.7%
11,Cc1ncc(C(=O)Nc2ccc(CN3CCN(C)CC3)c(C(F)(F)F)c2)cc1C#Cc1c(N)ncc2ccc(C#N)cc12,16.2%
12,CCc1cccc(Cl)c1,103%
13,Cc1ccc(S(=O)(=O)N/N=C2\CC3CCC2(C)C3(C)C)cc1 (stereo not drawn),101%
14,COc1ccc(C(C(=O)O)c2ccc(OC)cc2)cc1,110%
15,Fc1ccc(NC(=S)c2ccccc2)cc1,101%
16,c1cc2ccc3cc2cc1CNCCN1CCNCc2ccc4ccc(cc4c2)CNCCN(CCNC3)CCNCc2ccc3ccc(cc3c2)CNCC1,88.6%
17,Cn1cc(-c2nnc(-c3ccccc3)s2)c2cc(Br)cnc21,74.1%
18,CCOc1ccc2sc(NS(=O)(=O)c3ccc(N)cc3)nc2c1,106%
19,COc1ccc2c(c1)C(C)Cc1c(Cl)ncnc1N2C (stereo not drawn),-83.6% (active)
